TbPYK inhibitor: qHTS of Trypanosoma Brucei Inhibitors. pyruvate kinase (Trypanosoma brucei), Q57TT1. TbPYK enzyme, Kinase-Glo Plus ATP luminescence, 45 min. Potency, µM (highest dose often 76.8 µM), most hits filed as inhibitors. 410,000 compounds, 0.12% hits; also: nearly all actives have a fitted effect of over 50% in size
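In this concentration-response screen, enzyme-free wells defined baseline while DMSO plates tracked drift. Each reaction combined TbPYK, substrate, compound and 130 uM ADP for 45 min at room temperature. Kinase-Glo Plus luminescence gave the signal.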
RE007 growth inh: qHTS Assay for Inhibitors of the HIV-1 protein Vpr; 360,000 compounds, 0.21% hits; S. pombe RE007 Vpr strain, BacTiter-Glo ATP luminescence, 24 h; Potency, µM (highest dose often 92.2 µM), most hits filed as inhibitors; AID 651644, 2012; active = well fitted falling curve with a large enough effect; inconclusive = small, poorly fitted or top-dose-only effect; inactive = no such curve, though single readings can be large or run the other way; also: nearly all actives have a fitted effect of over 50% in size
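Fission yeast strain RE007, carrying one chromosomally integrated HIV-1 vpr copy, was seeded at OD 0.01 in PMG+AL medium with 23 nL pinned compound. After 24 h at 30 °C and 99% humidity, viability was read by BacTiter-Glo luminescence.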
Sm TGR block: qHTS Assay for the Inhibitors of Schistosoma Mansoni Peroxiredoxins; purified TGR, DTNB reduction, TNB absorbance 405 nm; Potency, µM (top dose mostly 114 µM), actives largely listed as inhibitors; 360,000 compounds, 3% hits; AID 485364, 2010; also: nearly all actives have a fitted effect of over 60% in size
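TGR 20 nM + NADPH 100 uM (dispensed conc.), cpd preinc 15 min RT; start with NADPH (500 uM addition) then DTNB (15 mM addition). Kinetic TNB absorbance, 405 nm filter. Four-parameter Hill fit across titration.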
FMDV inh: High Throughput Screening for Foot and Mouth Disease Virus Antivirals; FMDV antiviral cell-based qHTS; Potency, µM (top dose mostly 57.9 µM), most hits filed as inhibitors; 410,000 compounds, 1.2% hits; calls by dose curve; tested in HEK293T cells; also: read-out not given here; nearly all actives have a fitted effect of over 45% in size
Of the large screens only hits and unclear results are named; the others gave an inactive call. Rows were chosen to be rich in hits. Some 3.7% of all compounds tested hit in one or more screens of this group. Unless noted, calls follow the shape of the dose curve; as a rule, active = well fitted curve in the direction sought with a large enough effect; inconclusive = small, poorly fitted or top-dose-only effect, or another doubt; inactive = no such curve, though single readings can be large; an effect the other way counts as inactive or inconclusive.

C[C@H]1C[C@@H]2[C@H]([C@@H](O)C[C@@]3(C)[C@H]2CC[C@]3(O)C(=O)COC(=O)CCC(=O)O)[C@@]2(C)C=CC(=O)C=C12	none (no result: RE007 growth inh, Sm TGR block, FMDV inh)
S=c1[nH]nc(-c2cccnc2)n1/N=C/c1ccco1	TbPYK inhibitor inconclusive (no result: Sm TGR block)
N#C/C(=C/c1ccc(Sc2nc3ccccc3[nH]2)o1)c1cccc(Br)c1	FMDV inh inconclusive
COc1ccc(NC(=O)CSc2ccc(-c3ccco3)nn2)cc1OC	Sm TGR block 44.7µM, FMDV inh inconclusive
N#C/C(=C(/O)CCl)c1nc(-c2ccccc2)cs1	Sm TGR block inconclusive
CCCn1c(=O)c2sccc2n2c(CCCC(=O)Nc3ccc(Oc4ccccc4)cc3)nnc12	none (no result: RE007 growth inh)
CCOC(=O)c1cccc(NC(=O)/C=C/c2cccc([N+](=O)[O-])c2)c1	FMDV inh inconclusive
NC(=O)[C@@H]1[C@@H]2C(=O)N(c3ccc(F)cc3)C(=O)[C@@H]2[C@H]2C=Cc3ccccc3N21	Sm TGR block 32µM
COc1ccc(NC(=O)C2CCC(CNS(=O)(=O)c3cccc4nsnc34)CC2)cc1OC (centres undefined)	none (no result: RE007 growth inh)
O=C1NC(=S)S/C1=C\c1coc2ccc(O)cc2c1=O	none
COc1ccc(-n2c(=O)c3ccccc3c3ccccc3c2=O)cc1	FMDV inh inconclusive
O=c1cc(N2CCCCC2)c(-c2ccccc2)nn1Cc1ccccc1Cl	FMDV inh 40µM
COC(=O)c1c(C)nn(-c2ccc(OC(F)(F)F)cc2)c1-c1snnc1C	FMDV inh 35µM
Cc1ccc(C)c(CSc2nc3ccncc3n2Cc2nc(-c3ccccc3Cl)oc2C)c1	none (no result: RE007 growth inh)
O=C(NCC1(c2ccccc2)CCCC1)c1ccco1	none
COc1ccc(-c2nc(CS(=O)CC(=O)NC3CCCc4ccccc43)c(C)o2)cc1OC (centres undefined)	Sm TGR block 20µM
Cc1ccc(/C=N/n2c(-c3ccc(Cl)cc3)n[nH]c2=S)o1	TbPYK inhibitor inconclusive
COc1ccc(C(=O)CCNc2ccc(F)cc2)cc1	Sm TGR block 3.16µM
CCn1cc(C(=O)NCc2ccccc2Cl)c(=O)c2cc(S(=O)(=O)N3CCc4ccccc4C3)ccc21	none (no result: RE007 growth inh)
CCN(CC)S(=O)(=O)c1ccc(OC)c(NC(=O)/C=C/c2ccco2)c1	TbPYK inhibitor inconclusive, Sm TGR block 3.16µM
CCOC(=O)C(CC)(CC)C(=O)/C=C/c1cccc(Br)c1	FMDV inh 22.4µM (no result: Sm TGR block)
CN1CCCCCC1C(=O)NCC1Cc2cc(-c3cnccn3)ccc2O1 (centres undefined)	none (no result: TbPYK inhibitor, RE007 growth inh, Sm TGR block)
O=C(c1cn(-c2ccccc2)nc1-c1ccccc1)n1nnc2ccccc21	FMDV inh inconclusive
O=C(/C=C/Sc1ccc(C(F)(F)F)cn1)c1ccccc1	Sm TGR block 89µM
CCN(CC)c1ccc(C2Nc3cccc4cccc(c34)N2)cc1	none
CCOC(=O)c1c(-c2ccccc2)oc2ccc(N(C(C)=O)S(=O)(=O)c3cc(C)ccc3C)cc12	none (no result: RE007 growth inh)
COc1cc(OC)c(N(C)S(=O)(=O)c2cccc(C(=O)OCC(=O)c3c[nH]c4ccccc34)c2)cc1Cl	FMDV inh 8.91µM
CCCOc1cccc(C2c3c(oc4cc(C)c(C)cc4c3=O)C(=O)N2CCCN2CCOCC2)c1 (centres undefined)	none (no result: RE007 growth inh)
CC(Sc1nnc(Cc2cccs2)n1C1CCCCC1)C(=O)NCc1ccco1 (centres undefined)	Sm TGR block 50µM
CCc1ccc(NC(=O)COC(=O)C2(c3ccc(Cl)cc3)CCCC2)cc1	FMDV inh 20µM
N#Cc1cc(O)c(-n2nnc3ccccc32)cc1C#N	none
COc1ccccc1N1CCN(C(=O)c2ccc3nc[nH]c3c2)CC1	none
CC(c1ccon1)N(C)Cc1cn(C)nc1-c1cccc(Cl)c1 (centres undefined)	Sm TGR block 28µM, FMDV inh inconclusive
COc1ccc(Cl)cc1NC(=S)NCCc1ccc(S(N)(=O)=O)cc1	Sm TGR block 2.8µM
O=C(c1cccs1)n1nc(-c2ccco2)nc1SCc1ccccc1	none
Cc1cccc(Nc2nnc(SCC(=O)NC3CCCc4ccccc43)s2)c1C (centres undefined)	FMDV inh 40µM
COC(=O)C1=C(c2ccc(C(C)=O)cc2)C[C@@H]2CC[C@H]1N2C(=O)NC(C)C	Sm TGR block 35.5µM
COc1ccc(/C=N/NC(=O)c2ccco2)cc1Cn1nc(C)cc1C	Sm TGR block 50µM
CCCN1C(=O)CC(c2ccco2)Sc2ccccc21 (centres undefined)	Sm TGR block 14.1µM
CCCN1CCC2(CC1)NC(C(=O)O)Cc1c2[nH]c2ccccc12 (centres undefined)	Sm TGR block 25µM
O=C(N[C@@H](Cc1ccccc1)C(=O)O)c1ccncc1	none
Cc1ccc(-n2nc(CO)c(C(=O)NCCCc3ccccc3)n2)cc1C	none (no result: RE007 growth inh)

Screening data deposited in PubChem by National Center for Advancing Translational Sciences (NCATS).
